Inconclusive results are not listed. Where a call stands in place of a potency, no number is given. The source made the active and inactive calls. Calls follow the shape of the dose curve; as a rule, active = well fitted curve in the direction sought with a large enough effect; inconclusive = small, poorly fitted or top-dose-only effect, or another doubt; inactive = no such curve, though single readings can be large or run the other way.

For the test, the target named is Retinal dehydrogenase 2 (Homo sapiens) (UniProt O94788). The test is described as follows: qHTS for Inhibitors of the Aldehyde Dehydrogenase Family (ALDH1A2) Validation screens. The following applies: fluorescence read-out; Potency: ALDH1A2 inhibition qHTS validation; series mostly up to 49.8 µM. On the technique in general: In qHTS, concentration-response curves come from the screen itself.
As for `N/C(=N\OC(=O)c1ccccc1)c1ccccn1`, the Potency result was “inactive”.

As to `CC(C)(C)c1ccc(S(=O)(=O)/C=C/C#N)cc1`, the Potency is 2.82 µM (active).

For `CC(C)N(CCC(=O)c1ccc2ccccc2c1)Cc1ccccc1`, the Potency is 5.62 µM (active).

Take `CCCN(CCC)C(=O)Cn1c(=O)n(-c2ccc(C)cc2)c(=O)c2ccc(C(=O)NCc3ccccc3Cl)cc21`: the Potency result is “inactive”.

Regarding `O=C(OC1C[C@@H]2CC3C[C@H](C1)N2CC3=O)c1c[nH]c2ccccc12` (some centres undefined), the Potency entry was “inactive”.

`Cc1ccc(C(=O)Nc2cccc(C(=O)O)c2)cc1`: the Potency entry was “inactive”.

For `CCOC(=O)CSc1nc2c(sc3ccccc32)c(=O)n1CCCN1CCCC1`, the Potency entry is “inactive”.

Consider `CCOc1ccc(-c2cc(C(=O)N3CCN(c4ccccn4)CC3)c3ccccc3n2)cc1`, for which the Potency entry is “inactive”.

In the case of `CCOC(=O)CNS(=O)(=O)c1cc(-c2nnc(Nc3cccc(O)c3)c3ccccc23)ccc1C`, the Potency entry is “inactive”.
